A number with no mark means an inactive call. Calls of active or inactive are those of the source.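 Rule for the calls: active = IC50 below 10 µM at human M5 in a calcium flux test, acting as a negative modulator; inactive = the rest.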

The target in this test is Muscarinic acetylcholine receptor M5 (Homo sapiens) (UniProt P08912). Briefly: inhibition of ACh-evoked M5 calcium signal – cell-based, single concentration, human M5 (AID 743025). Particulars: CHO-K1 hM5, ACh EC80 calcium flux, Fluo-4; at 10 µM; stronger effect = lower value. On the technique in general: A change in cytosolic calcium serves as a functional read-out for many receptors and channels.
Sequence of Muscarinic acetylcholine receptor M5 (Homo sapiens) (P08912 whole entry, looked up): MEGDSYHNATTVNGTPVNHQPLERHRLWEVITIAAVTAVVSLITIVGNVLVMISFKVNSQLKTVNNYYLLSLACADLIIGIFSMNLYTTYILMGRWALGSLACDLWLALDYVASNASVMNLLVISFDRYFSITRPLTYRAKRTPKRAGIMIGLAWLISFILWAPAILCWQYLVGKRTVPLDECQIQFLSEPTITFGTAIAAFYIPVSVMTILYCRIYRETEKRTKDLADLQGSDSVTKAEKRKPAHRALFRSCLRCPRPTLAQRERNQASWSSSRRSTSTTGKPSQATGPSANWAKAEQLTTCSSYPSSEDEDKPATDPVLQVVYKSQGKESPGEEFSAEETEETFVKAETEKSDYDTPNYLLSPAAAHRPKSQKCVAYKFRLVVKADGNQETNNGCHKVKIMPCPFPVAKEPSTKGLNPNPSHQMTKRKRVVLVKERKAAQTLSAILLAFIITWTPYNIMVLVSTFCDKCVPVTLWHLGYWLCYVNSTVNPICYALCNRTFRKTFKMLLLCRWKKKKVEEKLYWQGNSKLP
In the case of `O=C(c1ccc(F)cc1)N1CCN2C(=O)c3ccccc3C12c1ccc(F)cc1` (configuration not stated), the activity remaining is 69.7%.
On to `O=C(c1ccccn1)N1CCN2C(=O)c3ncccc3C12c1ccccc1` (configuration not stated), for which the activity remaining was 73.7%.
Turning to `COc1ccc(C23c4ccccc4C(=O)N2CCN3C(=O)c2ccc(C)cc2)cc1` (configuration not stated), the activity remaining was 68.4%.
For the compound `CC(C)Oc1ccc(C(=O)N2CCN3C(=O)c4ccccc4C23c2ccc(Cl)cc2)cc1` (configuration not stated), the activity remaining is -1.43% (active).
Consider `COc1cc(C(=O)N2CCN3C(=O)c4ccccc4C23c2ccc(Cl)cc2)cc(OC)c1OC` (configuration not stated), for which the activity remaining was 63.4%.
Take `Cc1ccc(C23c4ccccc4C(=O)N2CCN3C(=O)c2ccc(C(F)(F)F)cc2)cc1` (configuration not stated): the activity remaining is 28.6% (active).
`CCOc1ccc(C(=O)N2CCN3C(=O)c4ccccc4C23c2ccccc2)cc1` (configuration not stated): the activity remaining was 61.1%.

These data come from PubChem BioAssay AID743025 (Vanderbilt Specialized Chemistry Center, 2013).
